# Experimental data taken from PubChem BioAssay (EPA / NIEHS).
# The source made the active and inactive calls. The calls were made as follows: active = hit-call score of the fitted dose curve at least 0.9, where 1 is the maximum; inactive = score below 0.9.
# Read-out: CYP2C9 (gene 1559)
# Assay: LTEA_HepaRG_CYP2C9: Life Technologies and Expression Analysis (LTEA) Assay for CYP2C9 using HepaRG (AID 2283484)
# Details: mRNA level, 48 h; actives raise or lower the signal
# Procedure: LTEA_HepaRG is a cell based, multiplexed-readout assay that uses HepaRG, a human liver cell line, with measurements taken at 48 hours after chemical dosing on a 96-well plate.LTEA_HepaRG_CYP2C9 is one of 102 assay component(s) measured in the LTEA HepaRG cell culture assay. It is a marker of NR mediated metabolism.Data from the assay component LTEA_HepaRG_CYP2C9 was analyzed into 1 endpoint. This assay endpoint, LTEA_HepaRG_CYP2C9, was analyzed with bidirectional fitting relative to DMSO as the negative control and baseline of activity. Using a type of inducible reporter, measures of mRNA induction for gain or loss-of-signal activity can be used to understand regulation of transcription factor activity. To generalize the intended target to other relatable targets, this assay endpoint is annotated to the cyp intended target family, where the subfamily is xenobiotic metabolism.
# A total of 1060 chemcials from the ToxCast library were tested in eight-point concentration-response experiments. Cell culture and cytotoxicity assays were conducted at Thermo Fisher Scientific's Custom Services facility (Madison, WI). A single lot of human HepaRG cells (Thermo Fisher Scientific, Frederick, MD) was used for the cell culture experiments. 96-well format collagen type I coated plates of human HepaRG cells were prepared using established methods. Briefly, cryopreserved HepaRG cells were thawed, plated at a density of approximately 100,000 cells/well in HepaRG Thaw, Plate, and General Purpose media (HPRG770, Thermo Fisher Scientific), and incubated for 48 hours. 0.5% DMSO was selected as vehicle control to balance the requisite need of DMSO in HepaRG cultures to maintain differentiation (for example, baseline metabolism, proportions of hepatocytes vs. cholangiocytes), while enabling further hepatic receptor pathway activation (for example, PXR and CAR) in response to chemical exposure. 48 hours after plating, the culture medium was replaced with HepaRG Serum-Free Incudtion Media. Cells were exposed to each test chemical in duplicate and maintained in CO2 incubators for another 48 hours. Chemical plates were thawed to room temperature and 200x concentrations of treatment groups were prepared. 8-point conentration-reponse curves were made with the highest exposure at 100 uM, followed by half-log dilutions, all in 0.5% DMSO. Each test plate contained variouse controls, induction positive controls (1mM phenobarbital), cytotoxicity positive controls ([…] aflatoxin B1), vehicle controls (0.5% DMSO), and total lysis controls (0.5% DMSO). Cell morphology images were taken using an Essen IncuCyte FLR automated microscope, with six 96-well plates imaged in about 24 minutes. Images were captured and exported and JPEG files. Spent culture media was transfered to black-well plates for the LDH assay, and remaining media was sorted at -80 C for later use. Cells were treated with RLT buffer and frozen until shipped for gene expression analysis. Total RNA was isolated from the cell suspension in 75 uL of Buffer RLT (Qiagen, Germantown, MD 20874) by Quintiles/Expression Analysis (Durham, NC) using a custom isolation procedure. Total RNA from each plate well was transferred to a preamplification plate. Fluidigm's 96.96 Dynamic ArrayTM (Fluidigm, Amsterdam, the Netherlands) technology was used for gene expression analyses by quantitative reverse transcription polymerase chain reaction (qRT-PCR, performed by Quintiles/Expression Analysis, Durham, NC)89. Standard TaqManTM Assays (Applied Biosystems/ThermoFisher Scientific, Foster City, CA) were used to assess the expression of 93 genes selected based on their selectivity and sensitivity to important hepatic receptors known to be modulated by environmental chemicals; importance in human hepatocyte functionality; and hepatotoxicity. […]
Compound,outcome,AC50
CC1=C(/C=C/C(C)=C/C=C/C(C)=C/CO)C(C)(C)CCC1,inactive,–
COc1cc(C=O)ccc1O,inactive,–
CCCCCCCCCCCCCCCCCC(=O)O,inactive,–
Nc1ccccc1N,–,71 µM (active)
Cc1ccc(C)c(C)c1,inactive,–
FC(F)(F)C(F)(F)C(F)(F)C(F)(F)C(F)(F)C(F)(F)CCI,inactive,–
Nc1nc(N)c2nc(CNc3ccc(C(=O)N[C@@H](CCC(=O)O)C(=O)O)cc3)cnc2n1,inactive,–
O=c1[nH]cc(F)c(=O)[nH]1,inactive,–
CCCCCCCC=O,inactive,–
C[Si]1(C)O[Si](C)(C)O[Si](C)(C)O[Si](C)(C)O1,inactive,–
Cc1ccc(C)c(O)c1C,inactive,–
CCOC(=O)C(C)(C)Oc1ccc(Cl)cc1,inactive,–
CC(CO)OC(C)CO (stereo not given) (tested in a mixture with another compound),inactive,–
CN[C@H]1CC[C@@H](c2ccc(Cl)c(Cl)c2)c2ccc(S(N)(=O)=O)cc21,–,34.1 µM (active)
CCCCCCCCCCO,inactive,–
c1cc(-c2ccncc2)ccn1,inactive,–
O=c1c(O)c(-c2ccc(O)c(O)c2)oc2cc(O)cc(O)c12,inactive,–
Cc1cccc([N+](=O)[O-])c1C,inactive,–
NCC1(Cc2noc(=O)[nH]2)CCCCC1,inactive,–
COC(=O)c1ccc(O)cc1,inactive,–

Compound,outcome,AC50
COc1ccc(C)cc1N,inactive,–
CCOc1ccc2c(c1)C(C)=CC(C)(C)N2,inactive,–
Cc1c(C(=O)O)c(O)cc2c1C(=O)c1c(O)c([C@@H]3O[C@H](CO)[C@@H](O)[C@H](O)[C@H]3O)c(O)c(O)c1C2=O,inactive,–
Cc1ccc2ncccc2c1,inactive,–
O=C(O)CCCCC(=O)O,inactive,–
Clc1cc(Cl)c(Cl)cc1Cl,inactive,–
CN1CCN(Cc2cc(-c3ccc4[nH]c(=O)oc4c3)co2)[C@@H](c2ccc(F)cc2)C1,–,88 µM (active)
CCCCc1ccc2c(n1)[C@@H](c1ccc(OC)cc1C[C@H](C)C(=O)O)[C@H](C(=O)O)[C@H]2c1ccc2c(c1)OCO2,inactive,–
Oc1ccc2ccccc2c1N=Nc1ccccc1,–,9.92 µM (active)
C=CCOC(=O)c1ccccc1C(=O)OCC=C,inactive,–
CC(=O)OC/C=C(\C)CCC=C(C)C,inactive,–
Cc1ccc(N(C)C)cc1,inactive,–
O=C(OCCCCCOC(=O)c1ccccc1)c1ccccc1,inactive,–
Nc1ccc2c(c1)C(=O)c1ccccc1C2=O,–,1.04 µM (active)
Cc1nc(-c2ccc3c(c2)CCN(CCC2CCC(NC(=O)/C=C/c4ccc(F)cc4)CC2)CC3)no1 (stereo not given),inactive,–
CCCCC(CC)COC(=O)CC(C(=O)OCC(CC)CCCC)S(=O)(=O)O (stereo not given),–,88.1 µM (active)
Cc1cccc(Nc2cc(Cl)nc(SCC(=O)O)n2)c1C,inactive,–
CC1(C)NC(=O)NC1=O,inactive,–
CC(=O)OCCOCCOCCOC(C)=O,inactive,–
O=C(O)Cc1ccccc1Nc1c(Cl)cccc1Cl,inactive,–
